Assay [1] is described as follows: inhibitors of TNFa-induced NFkB p65 translocation, primary screen, imaging, HUVEC, MLSMR starter and 10KST1 sets (AID 438;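 active means inhibition above 20% together with a positive visual image hit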;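 further: compound added about 3h40 before a 20 min TNFalpha stimulation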;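 on inhibition: signal is the nuclear over cytoplasmic p65 intensity ratio per well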). Particulars: HUVEC TNFa-induced p65 nuclear translocation; cell count: measured here: nuclei count (cytotoxicity indicator), at 2.08 µM; inhibition: at 2 µM, stronger effect = higher value, 0% TNFa-plus-vehicle, 100% no-TNFa wells.
Assay [2] in a line: inhibitors of mutant huntingtin aggregation, primary screen, imaging, exon1htt(103Q)mCFP cells, high-content imaging (AID 483;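 active means visual image review flags a hit and inhibition of aggregation exceeds 20%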;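 further: compound exposure lasted 3 days before fixation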;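 on nuclei count: percent of the per-plate median nuclei count of sample wells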). Particulars: exon1htt(103Q)mCFP cell line, aggregate imaging, at 2 µM; inhibition of aggregation: stronger effect = higher value; nuclei count: measured here: cell count, toxicity.
Assay [3] is described as follows: inhibitors of E-selectin induction by TNFa, primary screen, imaging, HUVEC, immunofluorescence, MLSMR starter and 10KST1 sets (AID 487;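 active means visually confirmed hit in the image check and inhibition above 20%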;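 on inhibition: signal is fraction of cell area covered by stained E-selectin grains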;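 on nuclei count: 100% = median nuclei count of all wells on the same plate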). The settings on record: HUVEC TNFalpha-induced E-selectin immunofluorescence imaging, at 2 µM; inhibition: stronger effect = higher value; nuclei count: measured here: cell number, toxicity.
Assay [4] can be described thus: DUSP6 inhibitors restoring Erk phosphorylation by chemical complementation, primary imaging in DUSP6-transfected HeLa (AID 609;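 active means compounds giving at least 50% inhibition in the cell-based MKP-3 phosphatase rescue imaging test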;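 on inhibition: phospho-Erk level distribution per well compared with pooled transfected vehicle control wells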). The settings on record: HeLa MKP-3 transfected, phospho-Erk imaging KS statistic, at 10 µM, cells stimulated with TPA for 15 min.
Assay [5] has as its target Dual specificity protein phosphatase 6 (Homo sapiens) (UniProt Q16828). The assay is described as above. Particulars: HeLa MKP-3 transfected, phospho-Erk imaging KS statistic; at 10 µM; stronger effect = higher value; cells stimulated with TPA for 15 min.
Assay [6] addresses Voltage-gated potassium channel subunit beta-2 (Rattus norvegicus) (UniProt P62483). Description: KvBeta enzyme negative modulators, primary screen, biochemical, NADPH fluorescence (AID 622;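 active means fluorescence slope higher than the sample average by over 3 SD, cut at about -0.22 in these data, passing the limit was not always enough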;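 further: slope of raw intensity against log time taken from 70 to 1610 s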). The settings on record: recombinant KvBeta, 4-cyanobenzaldehyde reduction, at 10 µM, stronger effect = higher value.
For assay [7] the target is unchanged. Put plainly: KvBeta positive modulators, primary screen, biochemical, NADPH fluorescence (AID 623;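 active means NADPH fluorescence slope more negative than the mean of all samples by about 3 SD, 99.7% confidence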;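 further: fluorescence intensity change per second fitted from 20 to 320 s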). The settings on record: Recombinant KvBeta, NADPH fluorescence decrease slope, 10 min; at 10 µM; stronger effect = lower value.
The target in assay [8] is Muscarinic acetylcholine receptor M4 (Homo sapiens) (UniProt P08173). Put plainly: compounds altering M4/GIRK thallium flux, either direction, primary screen, M4 allosteric agonist project, cell-based, HEK293 M4/GIRK, BTC-AM (AID 625).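 Further: thallium influx through GIRK channels coupled to M4 in HEK293 cells with BTC-AM dye.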 The settings on record: at 10 µM, actives lie on both sides.
Chain of Muscarinic acetylcholine receptor M4 (Homo sapiens) (P08173 whole entry, looked up): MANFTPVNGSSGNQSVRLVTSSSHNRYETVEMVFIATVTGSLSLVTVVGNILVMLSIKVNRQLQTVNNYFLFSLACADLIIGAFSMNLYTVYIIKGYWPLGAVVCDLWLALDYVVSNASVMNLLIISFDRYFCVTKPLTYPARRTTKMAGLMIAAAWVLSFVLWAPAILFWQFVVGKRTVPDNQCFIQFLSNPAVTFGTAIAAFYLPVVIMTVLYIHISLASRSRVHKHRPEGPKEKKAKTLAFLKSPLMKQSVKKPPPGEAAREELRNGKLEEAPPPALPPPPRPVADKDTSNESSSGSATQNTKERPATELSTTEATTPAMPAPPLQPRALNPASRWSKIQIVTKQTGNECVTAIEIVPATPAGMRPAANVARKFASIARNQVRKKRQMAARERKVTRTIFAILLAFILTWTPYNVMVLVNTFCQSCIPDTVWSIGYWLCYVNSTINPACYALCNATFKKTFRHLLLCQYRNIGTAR
Assay [9] is described as follows: inhibitors of larval lipid processing in zebrafish, primary screen, whole organism, PED6 fluorescence, gall bladder and intestine (AID 686;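 active means a full or partial loss of lipid-probe fluorescence in the fish gall bladder, intestine or both, judged by eye; inactive means no fluorescence loss, or compound toxic to the fish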;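 further: larvae 5 to 7 days old with five fish per well; signal comes from phospholipase A2 cleavage of quenched PED6 carried via bile; overnight exposure to compound and PED6 before scoring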). The settings on record: Zebrafish larvae PED6 lipid processing, fluorescence scoring; screened at 20 µM (by protocol).
Assay [10] can be described thus: inhibitors of Chlamydomonas gravitaxis, primary screen, whole organism, Chlamydomonas reinhardtii, WT vs cilia-less mutant, absorbance, 96-well (AID 463189;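 active means inhibition at or above 50% relative to wild type and mutant plate controls; inactive means inhibition below 50%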;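 further: 0% = wild type cc124 cells in DMSO and 100% = ciliumless bld1 mutant cells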). The settings on record: OD600 absorbance, 2 days, at 10 µM, stronger effect = higher value.
Assay [11] in a line: inhibitors of Sendai virus-induced IRF3 signaling, primary screen, TLR/RLR signaling modifier project, cell-based, Sendai virus stimulus, luciferase, 10K MLSCN set (AID 602276;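 active means inhibition at or above 50% at 10 µM; inactive means inhibition below 50%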;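 further: firefly luciferase from ISG56 promoter only with Renilla not read in this screen; 0% = Sendai virus plus DMSO and 100% = medium plus DMSO without virus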). The settings on record: HEK293 RL24 IRF3 luciferase reporter, at 10 µM, stronger effect = higher value. (In general: In a reporter assay the amount or activity of a reporter protein is the signal.)
A short description of assay [12]: inhibitors of poly I:C-induced TLR3 signaling, primary screen, cell-based, poly I:C stimulus, luciferase, 10K MLSCN set (AID 602277;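 active means inhibition of the reporter signal at or above 50%; inactive means inhibition below 50%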). Particulars: HEK293-TLR3 RL24 IRF3 luciferase reporter, at 10 µM, stronger effect = higher value.
The mark [13] stands for this setting: measured here: cell density z-score.
The mark [14] stands for this setting: measured here: nuclear c-Myc green intensity z-score.
[15] abbreviates: measured here: nuclear pErk red intensity z-score, stronger effect = higher value.

Calls of active or inactive are those of the source.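 How the source made its calls, unless noted: active means fluorescence slope after compound addition differing from the mean of all tested samples at 99.7% confidence, mostly higher but some lower; inactive means the rest.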

Chain of Voltage-gated potassium channel subunit beta-2 (Rattus norvegicus) (P62483 whole entry, looked up): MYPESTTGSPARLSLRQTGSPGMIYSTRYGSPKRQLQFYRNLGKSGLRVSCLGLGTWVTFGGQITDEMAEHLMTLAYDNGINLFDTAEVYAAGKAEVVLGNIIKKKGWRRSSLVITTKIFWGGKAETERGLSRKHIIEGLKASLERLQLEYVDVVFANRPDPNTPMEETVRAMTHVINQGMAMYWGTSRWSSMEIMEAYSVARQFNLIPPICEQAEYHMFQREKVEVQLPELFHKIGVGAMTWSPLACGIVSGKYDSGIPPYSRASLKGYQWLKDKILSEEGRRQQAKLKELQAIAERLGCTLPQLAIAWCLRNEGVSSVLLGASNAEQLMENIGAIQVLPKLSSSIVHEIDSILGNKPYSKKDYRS
Chain of Dual specificity protein phosphatase 6 (Homo sapiens) (Q16828 whole entry, looked up): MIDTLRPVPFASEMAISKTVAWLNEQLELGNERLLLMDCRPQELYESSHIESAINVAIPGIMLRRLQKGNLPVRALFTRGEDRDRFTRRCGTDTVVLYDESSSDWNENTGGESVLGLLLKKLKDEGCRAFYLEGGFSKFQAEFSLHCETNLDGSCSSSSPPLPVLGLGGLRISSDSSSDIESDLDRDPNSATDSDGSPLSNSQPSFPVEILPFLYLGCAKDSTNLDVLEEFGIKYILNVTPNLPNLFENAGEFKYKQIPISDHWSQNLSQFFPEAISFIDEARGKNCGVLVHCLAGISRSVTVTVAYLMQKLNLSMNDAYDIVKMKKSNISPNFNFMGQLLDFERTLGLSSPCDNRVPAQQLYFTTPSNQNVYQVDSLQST

Consider `O=S(=O)(NCc1cccnc1)c1cccc2nsnc12`, for which the cell count in assay [1] was 643. In addition, the inhibition is -2.6% (inactive) in [1]; -80.9% (inactive) in assay [3]; -3.97% (inactive) in assay [5]; -1.56% (inactive) in assay [10]; 15.1% (inactive) in assay [11]; 21.7% (inactive) in assay [12]. For the same compound, the inhibition of aggregation in assay [2] is -2.4% (inactive). Further, the nuclei count came to 125% in assay [2] and 137% in [3]. Also, the z-score in assay [4] (setting [13]) was -0.856; in [4] (setting [14]), 1.61; in assay [4] (setting [15]) it was 0.356. Also, the fluorescence slope in [6] is -0.482 (inactive); in assay [8], 0.00583 (inactive). Besides, the NADPH fluorescence slope in [7] was -5e-05 (inactive). Also, the outcome in [9] was inactive.

Consider `COc1ccc(C2(CN(C(C)=O)C(C)=O)CCCC2)cc1OC`, for which the cell count in assay [1] was determined as 676. Also, the inhibition was -6.2% (inactive) in assay [1]; -28.3% (inactive) in assay [3]; 1.98% (inactive) in [5]; -15.3% (inactive) in assay [10]; 1.22% (inactive) in [11]; 7.89% (inactive) in [12]. The inhibition of aggregation in assay [2] was 6.8% (inactive). The nuclei count in [2] is 109%; in assay [3], 139%. In addition, the figures for the z-score in assay [4] (setting [13]), in [4] (setting [14]) and in assay [4] (setting [15]) were -0.215, 1.01 and -1.44, respectively. Moreover, the fluorescence slope was -0.504 (inactive) in assay [6] and 0.00396 (inactive) in assay [8]. Further, in assay [7], the NADPH fluorescence slope is -6.2e-05 (inactive). Further, the compound was called inactive in assay [9].

In the case of `c1ccc(CN2CCN(c3ncnc4c3[nH]c3ccccc34)CC2)cc1`, the cell count in assay [1] is 599. In addition, the inhibition in [1] is -13.1% (inactive); in assay [3] it was -47.4% (inactive); in assay [5], 13.4% (inactive); in [10] it was 21.2% (inactive); in assay [11], 1.57% (inactive); in assay [12] it was -46.7% (inactive). Further, the inhibition of aggregation in assay [2] was 10.3% (inactive). The nuclei count turned out to be 94.4% in assay [2] and 137% in assay [3]. The z-score was 0.378 in assay [4] (setting [13]), -1.18 in assay [4] (setting [14]) and -0.208 in assay [4] (setting [15]). Further, the fluorescence slope is -0.381 (inactive) in assay [6] and 0.00594 (inactive) in [8]. Besides, the NADPH fluorescence slope in [7] is -2.8e-05 (inactive). For the same compound, the outcome in assay [9] is “active; weak signal in intestine only”.

Consider `CCOc1c(C)cc2[nH]c(CCC(=O)O)nc2c1C`, for which, in [1], the cell count was found to be 445. Further, the inhibition is 0.7% (inactive) in assay [1]; -40.3% (inactive) in assay [3]; 7.42% (inactive) in assay [5]; 21.6% (inactive) in assay [10]; 8.15% (inactive) in [11]; 8.77% (inactive) in [12]. Further, the inhibition of aggregation in [2] was 8.3% (inactive). For the same compound, the values for the nuclei count in assay [2] and in [3] were 97.7% and 116%, respectively. Moreover, the figures for the z-score in assay [4] (setting [13]), in assay [4] (setting [14]) and in assay [4] (setting [15]) were 1.23, -1.62 and -1.73, respectively. In addition, the fluorescence slope in assay [6] was -0.491 (inactive); in assay [8] it was 0.00428 (inactive). Further, the NADPH fluorescence slope in assay [7] is -3.6e-05 (inactive). Moreover, the outcome in [9] was inactive.

`Cn1c(SCC(=O)N2CCOCC2)nnc1-c1cccc(NC(=O)c2ccccc2F)c1`: the cell count in assay [1] was found to be 576. Also, the inhibition in assay [1] was -2.8% (inactive); in [3], 17.5% (inactive); in [5], 1.63% (inactive); in assay [10], 20.3% (inactive); in assay [11], 13.9% (inactive); in [12], 22.5% (inactive). Also, the inhibition of aggregation in [2] is -17.6% (inactive). Also, the nuclei count in [2] is 115%; in assay [3], 107%. The z-score in assay [4] (setting [13]) was -2.39; in [4] (setting [14]) it was 0.78; in assay [4] (setting [15]), -0.11. In addition, the fluorescence slope in assay [6] is -0.578 (inactive); in [8], 0.00616 (inactive). Also, in assay [7], the NADPH fluorescence slope was -5.9e-05 (inactive). In addition, the result in [9] was inactive.

For the compound `CCn1nc(NC(=O)c2cccnc2)c2cc3ccccc3nc21`, in [1], the cell count turned out to be 522. Also, the inhibition is -0.4% (inactive) in assay [1]; -29.4% (inactive) in assay [3]; -6.48% (inactive) in assay [5]; 3.52% (inactive) in assay [10]; 10.7% (inactive) in assay [11]; -6.02% (inactive) in assay [12]. For the same compound, the inhibition of aggregation in [2] is -3.3% (inactive). Besides, the nuclei count in [2] was found to be 104%; in assay [3], 133%. Further, the z-score in assay [4] (setting [13]) was 0.0666; in assay [4] (setting [14]), 1.36; in assay [4] (setting [15]) it was -0.336. The fluorescence slope in [6] was -0.423 (inactive); in assay [8], 0.00509 (inactive). Also, in assay [7], the NADPH fluorescence slope is -3.9e-05 (inactive). Further, the compound was called inactive in assay [9].

One may read the inhibition as the drop in the measured response relative to a control, in per cent.

Values taken from PubChem BioAssay.
